# Experimental data: PubChem BioAssay AID1259312 (Keith Lab, Institute of Cancer Science, University of …, 2017)
# In all, about 4,500 compounds went through this assay and about 200 (4.4%) were called active.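 The calls were made as follows: active = cell survival measured by absorbance rises more than 2.5-fold over infected cells without compound; inactive = the rest.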 Shown is part of a subset that was picked to be rich in actives.
# Test: survival after telomere uncapping, modulators, primary screen, cell-based (AID 1259312);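 also: virus expresses mutant telomerase RNA that uncaps telomeres and kills cells; compound added 2 days after infection so exposure lasts 3 days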
# Settings: HCT116 + Ad-hTR-mut, MTT, 5 d; at 10 µM, active compounds read high
row,Structure (SMILES),fold change
1,CN1CCc2c(sc(N)c2C#N)C1,1.58 (inactive)
2,O=[N+]([O-])c1cccc(N2Cc3ccccc3C2)c1,-1.27 (inactive)
3,C=CCN(CC=C)C(=O)Cc1cccs1,-1.46 (inactive)
4,Oc1ccc2ccccc2c1C=NCCCCCCN=Cc1c(O)ccc2ccccc12,inactive
5,O=C1CCC(=O)N1CCCCCCN1C(=O)CCC1=O,-1.37 (inactive)
6,COc1ccc(-c2nc3sc(-c4ccc(OC)c(OC)c4)nc3s2)cc1OC,-4.78 (inactive)
7,O=C1c2ccc([N+](=O)[O-])cc2C(=O)N1Cc1nc2ccccc2c(=O)o1,-5.24 (inactive)
8,CC(=NCCCN1CCOCC1)c1c(C(F)(F)F)[nH]n(-c2nc3ccccc3s2)c1=O,inactive
9,S=c1[nH]nc(Cc2cccc3ccccc23)o1,-2.84 (inactive)
10,O=[N+]([O-])c1ccc(-n2nnc3ccccc32)c([N+](=O)[O-])c1,-1.31 (inactive)
11,CN(C)CCCN1C(=O)C(O)=C(C(=O)c2ccco2)C1c1cccs1 (configuration not stated),1.06 (inactive)
12,CN(Cc1cc([N+](=O)[O-])c(O)c2ncccc12)C1CCCCC1,3 (active)
13,N=C1SCC(=O)N1c1nccs1,1.78 (inactive)
14,COC1OC2COC(c3ccccc3)OC2C(O)C1OS(=O)(=O)c1ccc(C)cc1 (configuration not stated),2.36 (inactive)
15,CC(=O)Nc1ccc(S(=O)(=O)N2CCCC2C(=O)NC2CC2)cc1 (configuration not stated),-1.03 (inactive)
16,S=C(NNC(=S)Nc1ccccc1)Nc1ccccc1,4.1 (active)
17,O=S(=O)(c1ccc2c(c1)OCCO2)N1CCCCC1,-1.44 (inactive)
18,COC(=O)Cn1c(=O)c2ccccc2n(CC(=O)OC)c1=O,-1.31 (inactive)
19,Cc1csc(NC(=O)c2ccnn2C)n1,1.09 (inactive)
20,Nc1nonc1C(=O)NCCNS(=O)(=O)c1ccccc1,3.28 (active)
21,Oc1ccc2ccccc2c1CNCCNCc1c(O)ccc2ccccc12,3.72 (active)
22,CSc1nc(SCC(=O)c2ccc3c(c2)OCO3)nc(N)c1C#N,1.54 (inactive)

row,Structure (SMILES),fold change
1,Cc1cc2c(c(=O)o1)C(c1ccncc1)C(C#N)=C(N)O2 (configuration not stated),3.96 (active)
2,S=c1nc(-c2ccccc2Cl)[nH][nH]1,-1.2 (inactive)
3,CC1(C)CC(NC(=O)C(=O)NC2CC(C)(C)NC(C)(C)C2)CC(C)(C)N1,4.26 (active)
4,Cc1cc(C)c(CSc2nc(C)cc(=O)[nH]2)c(C)c1,inactive
5,CC1CC(C)CN(S(=O)(=O)c2ccc(Cl)cc2)C1 (configuration not stated),3.13 (active)
6,O=S(=O)(NCCn1cccc1)c1ccc2ccccc2c1,1.09 (inactive)
7,CC1(C)CC(=O)C2=C(C1)OC(N)=C(C#N)C2c1cccs1 (configuration not stated),4.33 (active)
8,O=C1c2ccc(Br)cc2C(=O)N1CNc1ccc(Br)cc1,2.94 (active)
9,O=c1[nH]c(/C=C/c2ccc(Br)cc2)nc(O)c1[N+](=O)[O-],2.47 (inactive)
10,N=C(N)SCc1ccc(Cl)cc1Cl,-1.36 (inactive)
11,O=C(Nc1ccc(I)cc1)C1CC(=O)N(C2CCCCC2)C1 (configuration not stated),2.18 (inactive)
12,Cc1ccnc(SC2CC(=O)N(c3ccc4ccccc4c3)C2=O)n1 (configuration not stated),-1.04 (inactive)
13,N#Cc1c(C(F)(F)F)cc(-c2cccs2)[nH]c1=S,4.58 (active)
14,O=c1c2ccccc2c2nc3c(c(-c4cccc(Br)c4)c12)c(=O)c1ccccc13,-1.26 (inactive)
15,CC1SC2(C(=O)Nc3ccccc32)N(c2cccc(Br)c2)C1=O (configuration not stated),-4.19 (inactive)
16,C/C(=N/Nc1ccc([N+](=O)[O-])cc1)c1ccc(/C(CCl)=N/Nc2ccc([N+](=O)[O-])cc2)s1,-1.04 (inactive)
17,O=C(c1ccc(COc2ccc(I)cc2)o1)N1CCCC1,-1.09 (inactive)
18,c1ccc(CCn2c(CSc3nc4ccccc4o3)nc3ccccc32)cc1,-1.06 (inactive)
19,COc1cc(N=Cc2cc3ccccc3nc2Cl)c(OC)cc1Cl,3.58 (active)
20,O=C(NC1CCCCCCC1)c1ccc(COc2c(F)c(F)cc(F)c2F)o1,-1.24 (inactive)
21,Cc1cc(C)c2c(c1)-c1c(ssc1=S)C(C)(C)N2C(=O)c1ccccc1,-2.03 (inactive)
22,CN(C)CCCN1C(=O)C(O)=C(C(=O)c2cccs2)C1c1cccs1 (configuration not stated),-1.86 (inactive)

row,Structure (SMILES),fold change
1,COC(=O)c1nc2ccc(OC)cc2s1,-1.15 (inactive)
2,COc1ccc(OC)c(NS(=O)(=O)c2ccc(Cl)cc2)c1,1.33 (inactive)
3,CCCN=C(CC)c1c(C(F)(F)F)[nH]n(-c2nc3ccccc3s2)c1=O,inactive
4,NC(=O)c1[nH]ncc1[N+](=O)[O-],1.08 (inactive)
5,c1ccc(N/N=C2/C/C(=N\Nc3ccccc3)c3ccccc32)cc1,-1.1 (inactive)
6,CC(=O)C(C(C)=O)C(C(C)=O)C(C)=O,3.14 (active)
7,CC(N)c1nc(-c2cccnc2)no1 (configuration not stated),-2.47 (inactive)
8,CN(c1ccccc1)c1nc(N)nc(CSc2nnc(-c3ccc(F)cc3)n2C)n1,1.9 (inactive)
9,Brc1ccc(-c2csc(N3CCOCC3)n2)cc1,1.56 (inactive)
10,CCC(C)C(NC(C)=O)C(=O)O (configuration not stated),1.28 (inactive)
11,CN1CCC2(CC1)C(C#N)=C(N)Oc1n[nH]c(C(=O)OC(C)(C)C)c12,-1.08 (inactive)
12,CC1(C)O[C@@H]2[C@H](O1)[C@@H](CO)O[C@H]2n1cnc2c(N)ncnc21,-1.14 (inactive)
13,Oc1ccc2ccccc2c1C=Nc1ccc(Cl)cn1,active
14,C=CCOC(=O)c1sc(NC(=O)c2cccs2)nc1C,-1.68 (inactive)
15,Cc1[nH]nc2c1C1(C(=O)Nc3cc(Br)ccc31)C(C#N)=C(N)O2 (configuration not stated),3.96 (active)
16,O=C(c1n[nH]c(=O)c2ccccc12)N1CCN(c2ccccn2)CC1,-1.05 (inactive)
17,COC(=O)/C(C#N)=C/c1cc(C)sc1C,1.01 (inactive)
18,CCOc1ccc2c(c1)-c1c(ssc1=Nc1ccc(Cl)cc1C)C(C)(C)N2,-1.6 (inactive)
19,COc1cc(N=Cc2cc(Cl)cc(Cl)c2O)c(OC)cc1Cl,inactive
20,O=[N+]([O-])c1ccc(Nc2ccc3c(c2)OCCO3)nc1,-1.85 (inactive)
21,O=C1c2ccccc2NC2(C(=O)Nc3ccccc32)N1CCOc1ccccc1 (configuration not stated),1.15 (inactive)
22,O=C(NCCOC1=NS(=O)(=O)c2ccccc21)C(=O)Nc1ccccc1,1.05 (inactive)

row,Structure (SMILES),fold change
1,O=C(O)C1CCS(=O)(=O)C1 (configuration not stated),2.36 (inactive)
2,CCN(CC)CCCN1c2ccccc2Sc2ccc(C(F)(F)F)cc21,5.26 (active)
3,CC1=C/C(=C(\c2cc(C)c(O)cc2C)c2ccccc2S(=O)(=O)O)C(C)=CC1=O,inactive
4,Cc1c(C(C)C)c(=O)n(-c2ccc(S(=O)(=O)NC3CC3)cc2)n1C,-2.25 (inactive)
5,O=C1CC(c2ccccc2)CC2=C1C(c1ccc(OC(F)(F)F)cc1)Nc1ccccc1N2 (configuration not stated),-1.06 (inactive)
6,O=C(Cc1cccs1)NC1CCCCCC1,-2.19 (inactive)
7,O=C(O)/C=C/C(=O)NC1CCCCC1,3.98 (active)
8,O=[N+]([O-])c1cc(Br)cc(C=Nc2ccc(N=Cc3cc(Br)cc([N+](=O)[O-])c3O)cc2)c1O,inactive
9,Cc1ccc(N=Nc2ccccc2)c(N)n1,3.19 (active)
10,O=C(NC1CCCCCC1)C1CC1,-2.47 (inactive)
11,CS(=O)(=O)Nc1ccc(Cl)cc1Cl,-1.31 (inactive)
12,O=c1ccc2ccccc2[nH]1,-1.85 (inactive)
13,Cc1cc(C)nc(Sc2ccc3nsnc3c2[N+](=O)[O-])n1,2.01 (inactive)
14,Oc1ccc(Br)cc1C=Nc1ccc(I)cc1,active
15,Cn1c(SCc2nc3ccc([N+](=O)[O-])cc3[nH]2)nc2ccccc21,-1.29 (inactive)
16,Cc1c(C(=O)OC(C)C)sc(NC(=O)C(F)(F)C(F)(F)C(F)(F)C(F)(F)F)c1C(=O)OC(C)C,-1.73 (inactive)
17,CCCCNC(=O)C(=O)NCCCn1ccnc1,-3.64 (inactive)
18,CCN(CC)CCNc1ccc([N+](=O)[O-])cc1[N+](=O)[O-],3.5 (active)
19,COCCCN1C(=O)/C(=C/c2cccs2)SC1=S,-1.09 (inactive)
20,CCCCCC(=O)O[C@]1(C(C)=O)CC[C@H]2[C@@H]3CCC4=CC(=O)CC[C@]4(C)[C@H]3CC[C@@]21C,-1.16 (inactive)
21,O=S(=O)(c1ccc(Br)cc1)N1CCCCCC1,1.7 (inactive)
22,Cn1c(=O)oc2ccc(S(=O)(=O)Nc3ccc4c(c3)CCN4S(C)(=O)=O)cc21,-1.03 (inactive)

row,Structure (SMILES),fold change
1,CC1(C)CC(=O)C2=C(C1)OC(N)=C(C#N)C2c1cc(Br)cs1 (configuration not stated),-1.65 (inactive)
2,Oc1ccc2ccccc2c1/C=N/c1ccccn1,active
3,COC(=O)C1=C(CSCc2ccco2)NC(=O)NC1c1ccc(C)cc1C (configuration not stated),-1.35 (inactive)
4,Oc1ccc(Br)cc1C=Nc1ccc(Cl)cn1,inactive
5,CN(C)CCNc1ccc(Cl)cc1[N+](=O)[O-],1.53 (inactive)
6,Cn1cc(/C=C2\C(=O)NC(=S)N(c3ccc(Br)cc3)C2=O)c2ccccc21,-1.42 (inactive)
7,CSCCC(C(=O)O)N1C(=O)/C(=C2/C(=O)N(C)c3ccccc32)SC1=S (configuration not stated),-1.54 (inactive)
8,Nc1nnc(SCc2cccc(CSc3nnc(N)s3)n2)s1,1.27 (inactive)
9,O=C(CCn1cnnn1)Nc1nc2cc(OC(F)(F)F)ccc2s1,1.2 (inactive)
10,Cc1[nH][nH]c(=O)c1C1(C(C#N)C#N)C2CC3CC(C2)CC1C3 (configuration not stated),2.9 (active)
11,Cc1ccc(-c2nn(CN3CCC(c4ccccc4)C3)c(=S)n2-c2ccccc2)cc1 (configuration not stated),-1.2 (inactive)
12,CSC(=Nc1ccc(C)c(C)c1)NC#N,3.26 (active)
13,O=c1c(C=NCc2cccs2)c(C(F)(F)F)[nH]n1-c1nc2ccccc2s1,inactive
14,O=C(O)c1cc2cc3c4c(c2oc1=O)CCCN4CCC3,1.07 (inactive)
15,CCCCc1ccc(-c2c(C#N)c(N)nc3c2CCCCCC3)s1,-4.8 (inactive)
16,Cc1ccn(-c2ccc([N+](=O)[O-])cc2)n1,-1.59 (inactive)
17,O=[N+]([O-])c1ccc(N2CCOCC2)cc1,1.1 (inactive)
18,O=S1(=O)N=C(N2CCCc3ccccc32)c2ccccc21,1.46 (inactive)
19,O=C(CC(c1ccc(Cl)c(Cl)c1)C1CCCCCC1=O)c1ccc(Cl)cc1 (configuration not stated),-1.72 (inactive)
